# Source: PubChem BioAssay
# Sampled rows, rich in hits. Any-hit rate of the full collection: about 2.3%.
# beta cell repl = inducers of MIN6 beta-cell proliferation, primary screen, ATP luminescence, uHTS. proliferation, % at 10 µM. MIN6 cells proliferation, ATPlite luminescence, 48 h; cells starved in 0.2% serum; 100% = growth in 10% serum. hit rate 0.29% among 330,000;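 active = compounds whose signal lies at least 3.5 SD above the mean of all wells on their plate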;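 note: 0% = DMSO-treated cells in low-serum medium and 100% = 10% serum control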
# H9c2 protect = cardioprotection against H2O2-induced cell death, primary screen, uHTS, H9c2 cells, ATPLite luminescence; protection from H2O2 cell death, % at 20 µM; hit rate 0.63% among 360,000; H9c2 cardiomyocytes, H2O2 injury protection, 2 h;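 active = compounds giving at least 50% protection of heart cells from peroxide-induced death in the single-dose screen, raw or plate-pattern-corrected value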;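 note: 0% = DMSO wells with peroxide and 100% = DMSO wells without peroxide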
# m-calpain inh = inhibitors of pig calpain II, primary screen, biochemical, fluorogenic peptide substrate, 1536-well; purified calpain II, 30 min; inhibition, % at 16 µM; hit rate 0.37% among 220,000;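 active = inhibition above about 50%, limit read from the data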
# FAS TE block = FAS thioesterase domain inhibitors, primary screen, biochemical, fluorescence intensity, uHTS; recombinant FAS-TE, OMFH fluorogenic substrate, fluorescence endpoint; inhibition, % at 15 µM; Fatty acid synthase (Homo sapiens), P49327; hit rate 0.67% among 360,000;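 active = compounds whose normalised, plate-corrected inhibition of enzyme fluorescence in the single-dose primary screen is 50% or more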;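 note: 0% = DMSO with enzyme and 100% = substrate without enzyme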
# Target sequence (P49327 whole entry, looked up, the tested form may be a part): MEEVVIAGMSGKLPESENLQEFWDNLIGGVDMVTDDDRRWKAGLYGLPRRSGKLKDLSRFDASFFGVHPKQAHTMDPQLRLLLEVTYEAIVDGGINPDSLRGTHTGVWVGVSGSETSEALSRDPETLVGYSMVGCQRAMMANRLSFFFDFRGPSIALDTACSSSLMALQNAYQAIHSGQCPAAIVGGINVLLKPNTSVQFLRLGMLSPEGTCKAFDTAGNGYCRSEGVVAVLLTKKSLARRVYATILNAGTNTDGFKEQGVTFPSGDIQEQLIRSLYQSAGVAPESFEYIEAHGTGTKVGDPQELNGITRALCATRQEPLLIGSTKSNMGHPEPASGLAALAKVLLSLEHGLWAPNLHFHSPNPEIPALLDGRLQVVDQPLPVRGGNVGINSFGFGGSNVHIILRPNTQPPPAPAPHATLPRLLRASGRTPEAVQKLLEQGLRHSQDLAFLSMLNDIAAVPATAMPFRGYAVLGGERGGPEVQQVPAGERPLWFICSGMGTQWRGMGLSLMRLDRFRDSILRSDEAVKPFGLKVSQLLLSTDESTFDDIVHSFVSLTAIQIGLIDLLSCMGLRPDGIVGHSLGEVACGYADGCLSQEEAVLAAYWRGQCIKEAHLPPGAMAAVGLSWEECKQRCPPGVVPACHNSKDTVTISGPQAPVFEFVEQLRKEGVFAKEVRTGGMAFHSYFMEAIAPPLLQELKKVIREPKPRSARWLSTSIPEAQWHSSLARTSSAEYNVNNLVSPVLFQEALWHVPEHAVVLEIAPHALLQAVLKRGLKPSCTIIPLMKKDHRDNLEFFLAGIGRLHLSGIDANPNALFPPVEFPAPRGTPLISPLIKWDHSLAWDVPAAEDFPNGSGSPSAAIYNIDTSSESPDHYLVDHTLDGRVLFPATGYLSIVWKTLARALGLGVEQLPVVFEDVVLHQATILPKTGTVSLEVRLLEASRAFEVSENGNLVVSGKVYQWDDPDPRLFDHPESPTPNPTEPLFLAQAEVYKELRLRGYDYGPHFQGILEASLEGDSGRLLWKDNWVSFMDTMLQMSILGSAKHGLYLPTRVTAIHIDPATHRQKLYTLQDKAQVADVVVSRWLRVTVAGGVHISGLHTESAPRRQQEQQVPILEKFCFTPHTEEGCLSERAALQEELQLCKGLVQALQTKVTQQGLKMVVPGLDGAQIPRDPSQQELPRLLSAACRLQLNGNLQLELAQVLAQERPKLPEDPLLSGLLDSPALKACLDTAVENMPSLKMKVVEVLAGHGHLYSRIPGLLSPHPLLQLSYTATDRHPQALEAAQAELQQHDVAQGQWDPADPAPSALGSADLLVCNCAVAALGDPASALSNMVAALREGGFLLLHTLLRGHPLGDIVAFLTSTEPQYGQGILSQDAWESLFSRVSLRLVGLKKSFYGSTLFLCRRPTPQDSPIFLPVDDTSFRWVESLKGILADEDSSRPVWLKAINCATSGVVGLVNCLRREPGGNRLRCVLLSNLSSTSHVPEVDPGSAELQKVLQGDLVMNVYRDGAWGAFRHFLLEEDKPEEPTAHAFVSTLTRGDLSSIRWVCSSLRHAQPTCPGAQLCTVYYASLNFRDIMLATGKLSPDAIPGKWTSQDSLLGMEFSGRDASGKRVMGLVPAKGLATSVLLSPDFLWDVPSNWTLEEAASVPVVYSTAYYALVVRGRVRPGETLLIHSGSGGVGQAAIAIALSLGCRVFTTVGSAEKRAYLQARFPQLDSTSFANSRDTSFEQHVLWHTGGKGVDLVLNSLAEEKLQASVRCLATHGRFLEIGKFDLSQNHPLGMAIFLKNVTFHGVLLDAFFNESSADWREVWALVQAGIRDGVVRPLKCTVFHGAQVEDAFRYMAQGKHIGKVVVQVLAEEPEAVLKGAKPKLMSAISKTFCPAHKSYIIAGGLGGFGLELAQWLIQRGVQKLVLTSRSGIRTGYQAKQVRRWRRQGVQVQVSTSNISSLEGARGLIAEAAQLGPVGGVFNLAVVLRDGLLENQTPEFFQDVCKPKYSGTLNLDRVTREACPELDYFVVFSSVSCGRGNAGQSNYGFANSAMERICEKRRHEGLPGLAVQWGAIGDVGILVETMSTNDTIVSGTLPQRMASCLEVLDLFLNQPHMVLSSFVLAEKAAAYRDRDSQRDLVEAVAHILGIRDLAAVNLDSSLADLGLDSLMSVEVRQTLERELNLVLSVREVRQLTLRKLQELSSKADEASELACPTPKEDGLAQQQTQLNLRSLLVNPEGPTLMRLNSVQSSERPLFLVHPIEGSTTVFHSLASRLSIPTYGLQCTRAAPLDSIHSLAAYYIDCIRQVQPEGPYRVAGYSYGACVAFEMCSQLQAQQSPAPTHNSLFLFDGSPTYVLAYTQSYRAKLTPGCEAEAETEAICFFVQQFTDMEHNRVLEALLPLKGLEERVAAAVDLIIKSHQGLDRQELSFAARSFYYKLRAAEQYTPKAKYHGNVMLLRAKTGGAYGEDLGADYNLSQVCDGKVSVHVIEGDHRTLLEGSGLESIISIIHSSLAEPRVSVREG
# aDG glyco up = activators of alpha-DG glycosylation, primary screen, uHTS, Pro5-aDG cells, AlphaScreen | alpha-DG glycosylation AlphaScreen (IIH6); 0% Pro5, 100% B10-LARGE cell signal | activation, % at 10 µM | hit rate 0.22% among 360,000 | AID 624168, 2012;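 active = activation of at least 8% versus controls, or a plate z-score of at least 8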;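 note: Pro5 are CHO cells carrying HIG-tagged alpha-DG that lacks glycosylation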
# TAG inh = inhibitors of triacylglycerol accumulation, primary screen, cell-based, uHTS, fluorescence, H9c2; H9c2 cells, Nile Red lipid (TAG) fluorescence; cells loaded with 200 µM oleic acid; inhibition, % at 12.5 µM; hit rate 0.66% among 230,000;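 active = pattern-corrected inhibition of lipid staining of at least 50% with the nuclear-stain viability signal not falling by more than 50%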;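 note: 0% = DMSO wells and 100% = triacsin C control wells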
# aDG glyco conf = alpha-DG glycosylation enhancers, retest, confirmation, single concentration, Pro5-aDG cells; shares compounds with aDG glyco up; IIH6 AlphaLISA; scaled to LARGE-overexpressing B10 cells as 100%; activation, % at 10 µM (by protocol); hit rate 17% among 600;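 active = activation of at least 7% in one or more replicates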;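 note: cells exposed to compound for two days before detection; 0% = DMSO-treated Pro5 cells and 100% = DMSO-treated B10-LARGE cells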
# Starred values were filed as active, the others as inactive; . = no result shown.
SMILES,beta cell repl,H9c2 protect,m-calpain inh,FAS TE block,aDG glyco up,TAG inh,aDG glyco conf
CC(=O)OCc1ccc(C2=CC(=O)CC(C)(C)C2=O)cc1,.,5,.,-4,0,12,.
CCc1ccc(OCCCCN(C)Cc2ccccc2)cc1,-4,-5,.,0,1.8*,.,1
COC(=O)N[C@H](CC(C)=O)c1cccc(C(F)(F)F)c1,-1,1,-5,-8,0,-1,.
CCN(CC)C(=O)COc1ccc2c3c(c(=O)oc2c1)CCCC3,1,3,.,1,0,5,.
COC(=O)C1CCN(C(=O)COC(=O)c2cc(-c3ccccc3)nc3ccc(OC)cc23)CC1,-1,22,.,28,6.7*,10,-1
CCOC(=O)CSc1nnc(CSc2nc3sc4c(c3c(=O)[nH]2)CCC4)n1-c1ccccc1,-2,47,-87,-1,0,.,.
Brc1cccc(-c2nc3c4ccccc4ccn3c2CC2CCCCC2)c1,.,.,.,18,15*,.,5.8*
CC1CCCCC1NC(=O)Cc1ccc(S(=O)(=O)N2CCOCC2)s1 (centres undefined),-1,-1,.,0,6.0*,-8,-1
O=C1CC(c2ccccc2)n2nc(NC(=O)C3CCCO3)nc2N1 (centres undefined),3,-4,-18,-6,3.1*,.,0
CC(=O)N(C)C[C@H]1Oc2ncc(Br)cc2C(=O)N([C@H](C)CO)C[C@@H]1C,.,1,.,-5,0,-1,.
Fc1cc(Cl)ccc1NC(=S)NCCN1CCOCC1,2,4,-22,-3,5.3*,7,-1
N=c1n(CCN2CCOCC2)c2ccccc2n1CC(=O)c1ccc(Cl)c(Cl)c1,-6,19,-37,13,7.7*,35,6.6*
CC(C)c1cccc(C(C)C)c1OC(=O)[C@H]1OC(C(C)(C)C)=C[C@@H]1c1ccccc1,-8,-15,.,17,0,-41,.
NNc1nnc2c3cc(F)ccc3n(Cc3ccccc3)c2n1,-3,6,-22,-56,5.1*,10,0
COc1ccccc1CN=Cc1[nH]c2ccc(Br)c(Cl)c2c1O,0,3,-153,-6,5.8*,-3,1
CN(C)c1ccc(CC(=O)N2CCCCC2c2cc(C(=O)Nc3ccccc3Cl)no2)cc1 (centres undefined),.,-6,.,19,0,8,.
CCCCCNCC(=O)Nc1cccc(C(=O)Nc2cccc(C(F)(F)F)c2)c1,-7,-17,45,7,16*,-12,10*
CCOC(=O)c1cn2ccc(C)cc2n1,-3,-2,-55,-4,20*,-13,1
CCN(CC)c1ccc(S(=O)(=O)N2CCOCC2)cc1NC(=O)CSC(=S)N1CCCC1,0,-2,.,5,-1,-6,.
CC(C)C[C@H]1COCCS(=O)(=O)N1Cc1ccccc1F,-2,-8,.,-2,6.1*,-13,0
Cc1ccc([C@H]2C[C@H](n3cc(-c4ccc(F)cc4)nn3)[C@@H](O)CN2CC2CCCCC2)cc1,.,-14,.,16,0,5,.
Cc1ccc(F)cc1CNC(=O)c1cc(COc2ccc3ncccc3c2)on1,-5,-19,-5,10,8.7*,.,3
Brc1ccc(CNc2ccc3ncccc3c2)cc1,-6,-16,.,16,2.8*,.,0
COc1ccc(S(=O)(=O)c2ccc(OC)cc2)cc1,-1,2,-4,1,0,-16,.
COc1ccc(OC)c(NC(=O)CN2C(=O)COc3ccc(C)cc32)c1,-2,3,.,2,0,.,.
SMILES,beta cell repl,H9c2 protect,m-calpain inh,FAS TE block,aDG glyco up,TAG inh,aDG glyco conf
CCCN1CCC(C)(C(=O)Nc2ccccc2Oc2ccccc2)C1 (centres undefined),.,-2,.,-4,0,-1,.
COc1cccc(CN2CC(C(=O)N3CCN(c4ccc(Cl)cc4)CC3)CCC2=O)c1 (centres undefined),-2,-6,.,2,0,.,.
CCCCC(CCCC)=N/N=C/c1c(O)n(CC)c2cc(C3=NNC(=O)CC3)ccc12,2,19,-131,-1,0,.,.
CCN(C(=O)CSc1nnc(-c2ccco2)n1CC)c1c(N)n(Cc2ccccc2)c(=O)[nH]c1=O,-2,-3,.,-2,0,9,.
CCc1ccc(NC(=S)NC2CC3CCCC(C2)N3Cc2cccs2)cc1 (centres undefined),-4,-20,30,9,4.0*,.,2
O=C1CC(N(CCc2ccccc2)C(=S)Nc2ccccc2)C(=O)N1c1ccccc1 (centres undefined),0,-3,-3,29,0,.,.
Cc1ccccc1Cn1c(C)nc2ccccc21,-6,-11,.,-4,3.3*,.,2
CCOC(=O)c1ccc(NC(=O)COc2ccccc2CNCCc2ccccc2)cc1,-7,-23,28,5,5.8*,44,3
O=c1cc(-c2ccccc2)oc2ccc(O)cc12,-2,-8,-9,-6,2.4*,-9,1
Cc1c(C(=O)N/N=C/c2cccs2)nnn1-c1nonc1N,6,1,.,-2,0,.,.
S=C(NCCC1=CCCCC1)Nc1ccc(Cl)cc1,-3,-15,-4,-3,5.9*,.,0
COc1cccc(C(=O)Cn2c(=N)n(C)c3ccccc32)c1,-5,-9,-29,-4,7.5*,.,5.1*
COC(=O)c1ccc(CNC(=O)Cn2cnc3c(NCc4ccccc4)ncnc32)cc1,.,8,.,-9,8.3*,14,1
C[C@H](CO)N1C[C@H](C)[C@@H](CN(C)Cc2ccc(-c3ccccc3)cc2)Oc2c(NS(=O)(=O)c3cn(C)cn3)cccc2C1=O,0,6,.,-5,0,13,.
COc1ccc(-c2ccc3c(c2)S(=O)(=O)c2cccc(C(=O)NC4CCCCC4)c2C3=O)cc1OC,-3,6,.,-27,71*,.,0
O=C(Nc1nc(-c2ccc3c(c2)OCCO3)cs1)c1ccco1,-5,-2,.,13,0,3,.
COP(=O)(OC)OC(C(=O)c1ccccc1)c1ccc(Cl)cc1 (centres undefined),.,.,.,.,0,.,.
Cc1c(Br)c([N+](=O)[O-])nn1CC(=O)N1CCCc2ccccc21,1,13,-6,12,4.4*,.,-1
COc1ccccc1/C=N/NC(=O)C(NC(=O)c1ccccc1)=C(C)C,-2,-1,0,-7,32*,-4,0
